Screening results as filed in PubChem.
The list is not random: actives were taken first. Their share in the collection is about 6.8%.
NS3h inh CB: HCV NS3 helicase inhibitors, primary screen, biochemical, fluorescence polarization, ChemBridge library; NS3h Cy5-dT15 DNA binding; inhibition, % at 100 µM; hit rate 1.6% among 16,000; AID 687043, 2013;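 active = inhibition above the average over every tested compound plus 3 SD, cut at about 40% in these data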
Cy5 interf NS3h: Cy5 fluorescence quenchers or enhancers, artefact control for HCV NS3 helicase inhibitor project, biochemical, ChemBridge library, Cy5 readout. Cy5-dT15 DNA with NS3h, fluorescence interference; actives lie on both sides; signal over control mean, under 1 quenches. fluorescence interference ratio at 100 µM. hit rate 6% among 16,000. AID 720488, 2013;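 active = compound fluorescence over control fluorescence at most 0.8, a quencher, or at least a set upper limit, an enhancer; inactive = ratio between 0.8 and the set upper limit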
Numbers without * were called inactive.

SMILES	NS3h inh CB	Cy5 interf NS3h
O=C1S/C(=C/c2ccc(Cl)cc2Cl)C(=O)N1c1ccccc1	3	0.99
Cc1ccc(N2C(=O)CC(NC3CCN(Cc4ccccc4)CC3)C2=O)cc1 (stereo unspecified)	10	1.3*
Cc1cccc(/C=C2/SC(=S)N(Cc3ccccc3)C2=O)c1	12	1
COc1cc(/C=C2/C(=O)ON=C2c2ccc(Cl)cc2)ccc1O	6	0.94
COc1ccc(C(=O)N/C(=C\c2cccc([N+](=O)[O-])c2)C(=O)NCC2CCCO2)cc1 (stereo unspecified)	4	0.98
COC(=O)c1cccc(-c2ccc(C=C3C(=O)N(C)C(=O)N(C)C3=O)o2)c1	7	1.1
O=C(Nc1ccc(NC(=O)c2ccc(Cl)cc2Cl)cc1)c1ccc(Cl)c(Cl)c1	-17	0.97
COC(=O)c1ccccc1P(C)(C)=O	-3	1.1
CCN1C(=O)/C(=C2\SC(=S)N(NC(=O)c3ccccc3Cl)C2=O)c2ccccc21	11	1
CCOc1ccc(NC(=O)c2ccc(S(=O)(=O)N(C)C)cc2)c([N+](=O)[O-])c1	16	0.57*
CC1CCN(CCCCOc2c(Cl)cccc2Cl)CC1	-7	0.79*
COc1ccc(/C=C/C(=O)c2c(-c3ccccc3)c3cc(Br)ccc3[nH]c2=O)cc1	8	1
Cc1cccc(C2=N/C(=C/c3ccc([N+](=O)[O-])cc3)C(=O)N2c2ccc(O)cc2)c1	15	0.97
Cc1cc(/C=C2\C(=O)NC(=O)N(c3ccc4c(c3)OCO4)C2=O)c(C)n1-c1cccc([N+](=O)[O-])c1	-4	1.1
Cc1ccc(N2C(=O)/C(=C/c3ccccc3C)C(=O)NC2=S)cc1	3	1
CCc1ccc(N2NC(=O)CC2=O)cc1	10	0.73*
Cc1ccc(NC(=O)COc2ccc3ccccc3c2)cc1	11	1.4*
O=C(CCN1C(=O)/C(=C/c2cccs2)SC1=S)Nc1nc2ccccc2s1	14	0.71*
CCOC(=O)C1=C(C)N=c2s/c(=C\c3cccs3)c(=O)n2C1c1ccc(SC)cc1 (stereo unspecified)	14	0.91
O=c1c2ccccc2nc2ccc3nnnn3n12	-13	0.73*
O=C(Nc1ccccc1C(=O)Nc1ccccn1)c1ccco1	42*	1.1
COc1cc(/C=C2\SC(=S)N(Cc3ccccc3)C2=O)ccc1OC(=O)c1ccc(Cl)cc1	10	1.1
Cc1ccc(-n2cnc(N)c2C(=O)c2ccc([N+](=O)[O-])cc2)cc1	14	1
O=C(NCc1ccc(F)cc1)c1ccccc1I	10	1
CC(C)NC(=O)C12CC3(C)CC(C)(CC(C)(C3)C1)C2	-1	1
SMILES	NS3h inh CB	Cy5 interf NS3h
CCOc1ccc2nc(SCC(=O)c3ccc(C)cc3C)sc2c1	4	0.76*
O=C(N/N=C\c1ccccc1O)/C(=C\c1ccc2c(c1)OCO2)NC(=O)c1ccccc1	5	1.1
Cc1cc(OCC(=O)Nc2cc([N+](=O)[O-])ccc2Cl)cc(C)c1Cl	8	0.54*
COC(=O)c1cc(NC(=O)c2ccc(Cl)c([N+](=O)[O-])c2)cc(C(=O)OC)c1	3	0.97
Cc1ccc(N2C(=O)CC(NCc3cccc(Cl)c3)C2=O)cc1 (stereo unspecified)	0	1.1
O=C(Nc1cc([N+](=O)[O-])ccc1F)C(c1ccccc1)c1ccccc1	17	1
Cc1ccc(OCCOCCOc2ccccc2/C=C2/SC(=S)NC2=O)cc1	6	0.93
COCCNC(=O)C(=O)Nc1cccc2ccccc12	1	1.1
Nn1c(Nc2ccccc2)nc2ccccc21	-1	1
CC(=O)c1cccc(NC(=O)CN(c2cccc([N+](=O)[O-])c2)S(=O)(=O)c2ccccc2)c1	14	0.97
O=C(COc1ccc(Cl)cc1)Nc1cc([N+](=O)[O-])ccc1F	10	0.88
O=C(CCN1C(=O)S/C(=C\c2ccccc2)C1=O)Nc1ccccc1	2	1
O=C(Nc1c(F)cc(F)cc1Br)c1nc2nc(-c3ccccc3)cc(C(F)(F)F)n2n1	13	0.71*
Cc1cc(C)n2nc(-c3ccc(F)cc3)cc2n1	21	0.67*
Cc1cc(-c2ccccc2)nc2cc(C(=O)Nc3ccc(Cl)cc3)nn12	6	0.93
COc1ccccc1C=C1C(=O)NC(=S)N(c2ccccc2F)C1=O	8	0.99
CN(C)c1ccc(/C=C/C(=O)/C=C/c2ccc(N(C)C)cc2)cc1	6	0.98
CCOC(=O)c1ccc(NC(=O)CN(c2ccc(OCC)cc2)S(=O)(=O)c2ccc(SC)cc2)cc1	8	1
NC(=O)COc1ccc(/C=c2/sc3n(c2=O)CCCN=3)cc1	10	1.2*
CC(=O)NC(NC(=S)Nc1cccc(Cl)c1)C(Cl)(Cl)Cl (stereo unspecified)	19	1.2*
COc1c(F)c(F)c(-c2c(F)c(F)c(OC)c(F)c2F)c(F)c1F	3	1.1
CSc1ccc(S(=O)(=O)N(CC(=O)Nc2cccc(C)c2)c2ccc(C)cc2)cc1	22	0.7*
